In all, about 380,000 compounds went through this assay and about 4,000 (1.1%) were called active. Inconclusive results (about 3%) are left out. The list comes from a sample in which actives are over-represented; it also holds similar structures and randomly drawn compounds. Values without a mark were called inactive. The call rests on the fitted dose curve; in most records, active means well fitted activation curve with a large enough effect; inconclusive means small, poorly fitted or top-dose-only effect; inactive means no such curve, though single readings can be large or run the other way.
Potency means the concentration at half of the fitted maximal effect.

This experiment is described as follows: qHTS Assay to Identify Small Molecule Activators of BRCA1 Expression. Further: nearly all actives have a fitted effect of over 80% in size. The conditions noted are these: MCF7-BRCA1-FFLuc reporter, luminescence, 48 h; series mostly up to 46.1 µM; activation: at the top concentration. The source says:
Functionally, BRCA1 has been implicated in a wide array of cellular activities, including DNA damage repair, cell-cycle checkpoint control, growth inhibition, apoptosis, transcriptional regulation, chromatin remodeling, protein ubiquitylation, and mammary stem cell self-renewal and differentiation. Reduction in BRCA1 levels is associated with an increase in tumor growth and resistance to anti-estrogenic agents, such as tamoxifen, while an increase in BRCA1 expression leads to cell growth arrest and apoptosis. […] The frequent loss of BRCA1 expression in invasive breast cancers in the absence of somatic mutation has been attributed to numerous mechanisms, including hypermethylation of the BRCA1 promoter, exaggerated ubiquitylation of BRCA1 protein, and improper intracellular localization. […] Basal-like breast cancers (BLBCs) are associated with an aggressive clinical course, resistance to chemotherapy, and typically lack expression of estrogen receptor (ER), progesterone receptor (PR), and epidermal growth factor receptor 2 (HER2). BLBCs account for 10-17% of all breast cancers, have few therapeutic options, and are considered the biggest unmet need in the treatment of breast cancer. Conversely, tumors which maintain expression of functional BRCA1 are almost uniformly luminal type cancers, and are accordingly associated with more indolent clinical courses, responsiveness to endocrine therapies, and improved survival.
As such, it is possible that an increase in BRCA1 expression would enable cellular differentiation and restore tumor suppressor function, resulting in delayed tumor growth and less aggressive, more treatable breast cancers. The long term goal of this proposal is to develop a novel prevention or therapeutic agent for breast cancer patients. To accomplish this goal, the overall objective of this proposal is to access the resources provided by the NIH Molecular Libraries Roadmap Initiative and the Molecular Libraries Probe Production Centers Network (MLPCN) to discover and develop new chemical activator probes that will increase BRCA1 expression and function.
NIH Molecular Libraries Probe Production Network [MLPCN]
NIH Chemical Genomics Center [NCGC]
PI Name: Lisa Harlan-Williams, University of Kansas Medical Center
5microl of MCF7-BRCA1-FFLuc cell suspension (400 cells/microl in phenol-red free MEM) are dispensed into Greiner white solid bottom 1536-well assay plates, yielding a final well density of 2000 cells/well. Plates are incubated for 2 hours at 37 degrees C in 5% humidified CO2 to allow cell attachment. Compounds are then transferred via Kalypsys pin tool equipped with 1536-pin array (10nl slotted pins, V&P Scientific, San Diego, CA). The plates are then incubated at 37 degrees C in 5% humidified CO2 for 48 hours. The NCGC in-house luciferase substrate reagent, Buglite, is then added (2.5microl) and plates incubated for 15 minutes, before being transferred to a ViewLux high-throughput CCD imager (PerkinElmer) wherein single end-point measurements of luminescence are acquired using a clear filter. The positive control compound, genistein, will be pinned into dedicated control columns on each plate, including a 16-point 1:3 titration in duplicate, as well as a 10microM maximum activation control, allowing for the normalization of screening activity. DMSO will be pinned into a separate column as a negative control.
All screening operations will be performed on a fully integrated robotic system (Kalypsys, San Diego, CA) containing one RX-130 and two RX-90 anthropomorphic robotic arms (Staubli, Duncan, SC). Library plates will be screened starting from the lowest and proceeding to the highest concentration. Vehicle-only plates, with DMSO being pin-transferred to columns 5-48, will be inserted uniformly at the beginning and the end of each library in order to monitor and record any shifts in the background, which can be affected by reagent dispensers or loss in enzyme activity over time. […]
Background: qHTS replaces the single test concentration by a dilution series.
Turning to `COc1ccc(C2=NN(C(C)=O)C(c3ccccc3)C2)cc1` (centres undefined), the Potency was 11.2 µM (active). As for `Cc1ccc(C(=O)NNC2=Nc3cc([N+](=O)[O-])ccc3OC2)cc1`, the “activation” value is -41.7%. On the same count and under the same terms, in the case of `O=C(Nc1cccc2cccnc12)C(F)(F)F` it was 32.5%; in that of `COc1ccccc1OCCNC(=O)CCNC(=O)c1ccccc1Cl`, -0.0194%.

Consider `COc1ccc2c(c1OC)C(=O)N(c1ncn[nH]1)C2`, for which the “activation” value was 3.12%.

For the compound `CN1CCN(S(=O)(=O)c2ccc(NC(=O)c3ccco3)cc2)CC1`, the “activation” value is 55.6%. Consider `O=C(c1cccs1)N1CCCC(c2nc(-c3ccc(F)cc3)no2)C1` (centres undefined), for which the “activation” value was 78.6%. Consider `Oc1ccc(Cl)cc1C1C=C(c2ccc3c(c2)OCO3)NC(c2ccc(F)c(Br)c2)N1` (centres undefined), for which the “activation” value was -37.8%. Regarding `Cc1cccc(OCC(=O)OCC(=O)Nc2ccc(Cl)cn2)c1`, the “activation” value was -9.48%. `O=C(NCCC1=CCCCC1)c1ccc(Cl)c([N+](=O)[O-])c1`: the Potency was 7.94 µM (active).

Regarding `CC(=O)c1cc(C#N)c(SCC(=O)Nc2nccs2)nc1C`, the Potency is 2 µM (active). With `Cc1cc(NC(=O)CC(C)C)cc(-c2nc3ncccc3o2)c1O`, the “activation” value is -5.81%. Take `C/C(=N/NC(=S)Nc1ccccc1)c1ccc2c(c1)OCO2`: the “activation” value was 54%. As for `COc1ccc(Cl)cc1C(=O)Nc1ccc(N(C)C(C)=O)cc1`, the “activation” value was -8.57%.

Consider `CCc1ccc(NC(=O)Nc2ccncc2)cc1`, for which the Potency is 10 µM (active).

On to `COc1cc(-c2noc(-c3ccc(N4CCCC4)c([N+](=O)[O-])c3)n2)cc(OC)c1OC`, for which the “activation” value is 1.9%.

Regarding `COc1cccc(CNC(=O)CN2C(=O)CCc3cc(S(=O)(=O)N4CCOCC4)ccc32)c1`, the “activation” value is 11.1%. In the case of `O=C(COc1ccc(Cl)cc1)NCCSc1ccccc1`, the “activation” value is 51.9%. Take `O=C(Nc1ccc2nc3n(c(=O)c2c1)CCCC3)c1ccc(Cl)nc1`: the “activation” value is -1.17%. As to `Cc1cccc(NC(=O)N2CCN(C)c3ncccc32)c1C`, the “activation” value was 9.79%.

As to `Clc1ccc(Cc2nnc(-c3cccs3)o2)cc1`, the Potency is 11.2 µM (active). `Cc1cc(/C=C2/SC(=O)N(CC(=O)OC(C)C)C2=O)c(C)n1C`: the Potency is 2.51 µM (active). On to `CCN=C1S/C(=C\c2cc(Br)ccc2OCC(=O)OCC)C(=O)N1CC`, for which the “activation” value was -28.2%.

For `OC(Cc1ccc2ccccc2n1)c1ccc(Cl)c(Cl)c1` (centres undefined), the “activation” value is 91.1%. The same measure, in the same setting: next, `COc1ccccc1-c1cc2nc(C)c(CCC(=O)NC3CCCCC3)c(C)n2n1`: -4.32%. Consider `CCCCCCCNc1ccc(/C=C/c2ccnc3ccccc23)cc1`, for which the “activation” value is -60.9%. With `Cc1ccc2c(Cl)c(C(=O)NCCCn3ccnc3)sc2c1`, the “activation” value is -2.83%. For `CCCCC(=O)Nc1ccc2c(c1)OCCO2`, the Potency was 7.08 µM (active). As to `N/C(=N\OC(=O)CCC1CCCCC1)c1ccccn1`, the Potency was 7.94 µM (active). For the compound `CCOC(=O)c1cccc(NS(=O)(=O)c2cn(C)c(C)n2)c1`, the “activation” value is -4.82%.

On to `C/C(=N\NC(=S)NC1CCCCC1)c1ccc(C)o1`, for which the “activation” value is 41.7%.

With `COc1cc(OC)cc(-c2nc3nc(C)c(CCC(=O)Nc4ccc(C)cc4)c(C)n3n2)c1`, the “activation” value was -2.52%. `Cc1ccc(NC(=O)c2cc3ccccc3o2)cc1`: the Potency is 12.6 µM (active). For `CCN(CC)S(=O)(=O)c1ccc(-c2cn3ccc(C)cc3n2)cc1`, the Potency is 3.55 µM (active).

For `COc1ccc(CNc2nc(-c3ccccc3)nn2C(=O)c2ccccc2OC)cc1`, the “activation” value was 65.4%. Same read-out and setting: next, `O=C1c2ccccc2C(=O)N1c1ccc(S(=O)(=O)N2CCOCC2)c2ccccc12`: 1.74%; `CCCCCC(=O)Nc1ccc(-c2cn3cccnc3n2)cc1`: 26.8%. Turning to `COCc1nc2ccccc2n1Cc1ccccc1Br`, the “activation” value is -0.381%. Take `Cc1nc2ccc(S(=O)(=O)NC(C(=O)NCc3ccccc3Cl)C(C)C)cc2s1` (centres undefined): the “activation” value was 12.6%. With `Cc1ccc(C(=O)OC(C)CN2CCOCC2)cc1` (centres undefined), the “activation” value is 34.5%.

Regarding `Cc1ccc(NC(=O)Nc2cccnc2)cc1`, the Potency was 12.6 µM (active). On to `Cc1ccc(C(=O)Nc2ccc(OCc3cc(=O)n4c(C)csc4n3)cc2)cc1`, for which the “activation” value was 11.9%. Consider `N#Cc1ccccc1NC(=O)c1cccc(COc2ccc(Cl)cc2Cl)c1`, for which the “activation” value is -15.9%. On the same count and under the same terms, next, `CCn1nnnc1SCC(=O)Nc1ccc(N(C)C)cc1`: 70.3%. Regarding `O=C(CSCc1cccs1)N1CCCC1`, the Potency was 12.6 µM (active). Take `CC(C)Oc1ccc(CNC(=O)C2CCN(c3nc4ccccc4n(C)c3=O)CC2)cc1`: the “activation” value was -1.95%. Consider `Cc1c(CCO)sc[n+]1CC(=O)c1ccc2ccccc2c1`, for which the “activation” value is 16.3%. Regarding `CC1=Nc2cc(C(=O)N3CCC(C)CC3)ccc2Sc2ccc(Cl)cc21`, the “activation” value is -35.4%. For the compound `Cc1cc2c(cc1C)C(c1cccc(OC(C)C)c1)CC(=O)N2` (centres undefined), the “activation” value was -12.9%. For `O=C(c1cc(COc2cccc(C(F)(F)F)c2)on1)N1CCSCC1`, the “activation” value is -8.73%. With `O=C(NCc1ccc(Cl)cc1)C1CCN(S(=O)(=O)c2cccs2)CC1`, the “activation” value is -3.74%. With `OCC(O)C(O)C(O)C(O)C=Nc1ccc(/C=C/c2ccnc3ccccc23)cc1` (centres undefined), the “activation” value is 0%.

In the case of `Cc1cc(C)cc(NC(=O)CCS(=O)(=O)c2cc3c4c(c2)CCN4C(=O)CC3)c1`, the “activation” value is 6.06%. For `COc1ccc2cc(-c3nc(Cl)c4c5c(sc4n3)CC(C)CC5)c(=O)oc2c1` (centres undefined), the “activation” value was 29.2%.

The record behind these values is PubChem BioAssay AID624202 (National Center for Advancing Translational Sciences (NCATS), 2012).
